Consider seven molecules from ChEMBL document CHEMBL1961873, “Compounds: GSK PKIS; Assays: Nanosyn kinase panel” (2012).

Assay [1] addresses MAP/microtubule affinity-regulating kinase 3 (Homo sapiens) (UniProt P27448). The following applies: at 1 µM.
Assay [2] addresses T1, MAP/microtubule affinity-regulating kinase 4 (Homo sapiens) (UniProt Q96L34).
T1 sequence (whole entry): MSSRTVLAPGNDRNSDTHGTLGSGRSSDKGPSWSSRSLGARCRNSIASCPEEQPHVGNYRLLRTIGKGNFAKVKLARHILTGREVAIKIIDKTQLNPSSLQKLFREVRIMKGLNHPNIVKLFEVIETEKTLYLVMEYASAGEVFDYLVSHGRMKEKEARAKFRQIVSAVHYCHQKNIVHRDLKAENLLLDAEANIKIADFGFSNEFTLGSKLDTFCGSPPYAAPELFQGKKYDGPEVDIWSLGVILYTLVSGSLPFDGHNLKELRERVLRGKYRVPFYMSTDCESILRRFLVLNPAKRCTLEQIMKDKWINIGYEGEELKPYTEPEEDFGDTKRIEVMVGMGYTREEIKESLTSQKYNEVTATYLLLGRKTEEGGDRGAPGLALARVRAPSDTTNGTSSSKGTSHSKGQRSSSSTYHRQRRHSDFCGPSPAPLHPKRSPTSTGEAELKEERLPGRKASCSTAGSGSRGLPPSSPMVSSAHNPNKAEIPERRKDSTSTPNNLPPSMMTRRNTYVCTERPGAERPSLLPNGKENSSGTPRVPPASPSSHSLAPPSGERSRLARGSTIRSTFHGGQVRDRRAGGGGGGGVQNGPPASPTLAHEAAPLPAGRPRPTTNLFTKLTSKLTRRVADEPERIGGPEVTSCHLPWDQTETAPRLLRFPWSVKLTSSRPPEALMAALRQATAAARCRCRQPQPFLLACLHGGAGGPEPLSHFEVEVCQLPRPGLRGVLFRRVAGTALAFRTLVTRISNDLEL
The conditions noted are these: at 0.1 µM.

Assay [3] concerns the target T1, MAP/microtubule affinity-regulating kinase 4 (Homo sapiens). The following applies: at 1 µM.
Assay [4] deals with Maternal embryonic leucine zipper kinase (Homo sapiens) (UniProt Q14680). The conditions noted are these: at 0.1 µM.
Maternal embryonic leucine zipper kinase (Homo sapiens), sequence (Q14680 whole entry, looked up): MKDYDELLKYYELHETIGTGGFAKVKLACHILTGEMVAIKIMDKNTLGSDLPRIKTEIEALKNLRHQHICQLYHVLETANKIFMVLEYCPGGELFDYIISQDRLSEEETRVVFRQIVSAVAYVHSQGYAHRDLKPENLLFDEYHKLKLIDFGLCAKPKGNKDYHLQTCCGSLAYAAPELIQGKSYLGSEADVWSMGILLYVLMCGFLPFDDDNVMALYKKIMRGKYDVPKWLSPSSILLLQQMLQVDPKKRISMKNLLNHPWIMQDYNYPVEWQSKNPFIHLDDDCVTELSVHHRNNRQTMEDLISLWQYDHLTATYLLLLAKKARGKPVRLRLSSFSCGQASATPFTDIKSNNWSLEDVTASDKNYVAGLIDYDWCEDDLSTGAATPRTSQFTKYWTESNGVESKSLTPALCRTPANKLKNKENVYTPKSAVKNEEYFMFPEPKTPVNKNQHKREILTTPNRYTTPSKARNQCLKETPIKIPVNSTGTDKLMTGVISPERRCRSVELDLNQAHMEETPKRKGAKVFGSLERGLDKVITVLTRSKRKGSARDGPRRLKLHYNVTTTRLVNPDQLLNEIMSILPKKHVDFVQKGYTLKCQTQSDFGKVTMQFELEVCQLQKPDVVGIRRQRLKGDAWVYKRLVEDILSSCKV
Assay [5] has the same target. The following applies: at 1 µM.
In assay [6] the target is MAP kinase-interacting serine/threonine-protein kinase 1 (Homo sapiens) (UniProt Q9BUB5). The following applies: at 0.1 µM.
MAP kinase-interacting serine/threonine-protein kinase 1 (Homo sapiens), sequence (Q9BUB5 whole entry, looked up): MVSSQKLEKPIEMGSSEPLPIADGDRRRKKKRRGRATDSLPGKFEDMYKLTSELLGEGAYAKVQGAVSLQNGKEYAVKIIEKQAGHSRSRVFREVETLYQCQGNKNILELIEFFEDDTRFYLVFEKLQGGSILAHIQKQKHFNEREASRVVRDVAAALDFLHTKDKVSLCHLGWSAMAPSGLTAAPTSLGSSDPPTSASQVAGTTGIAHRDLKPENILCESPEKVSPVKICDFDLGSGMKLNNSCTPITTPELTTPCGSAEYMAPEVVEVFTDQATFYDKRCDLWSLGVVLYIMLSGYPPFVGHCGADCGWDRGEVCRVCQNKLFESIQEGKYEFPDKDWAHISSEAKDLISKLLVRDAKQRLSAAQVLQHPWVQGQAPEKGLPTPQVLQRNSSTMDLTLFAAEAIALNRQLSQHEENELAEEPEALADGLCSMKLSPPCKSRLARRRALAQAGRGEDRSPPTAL
Assay [7] shares this target. The conditions noted are these: at 1 µM.
Assay [8] concerns the target MAP kinase-interacting serine/threonine-protein kinase 2 (Homo sapiens) (UniProt Q9HBH9). The conditions noted are these: at 0.1 µM.
The target is the same in assay [9]. The conditions noted are these: at 1 µM.
Assay [10] concerns the target Serine/threonine-protein kinase MARK2 (Homo sapiens) (UniProt Q7KZI7). The conditions noted are these: at 0.1 µM.
Assay [11] has the same target. The conditions noted are these: at 1 µM.
Assay [12] deals with PAS domain-containing serine/threonine-protein kinase (Homo sapiens) (UniProt Q96RG2). The conditions noted are these: at 0.1 µM.
PAS domain-containing serine/threonine-protein kinase (Homo sapiens), sequence (Q96RG2 whole entry, the tested form may be a part): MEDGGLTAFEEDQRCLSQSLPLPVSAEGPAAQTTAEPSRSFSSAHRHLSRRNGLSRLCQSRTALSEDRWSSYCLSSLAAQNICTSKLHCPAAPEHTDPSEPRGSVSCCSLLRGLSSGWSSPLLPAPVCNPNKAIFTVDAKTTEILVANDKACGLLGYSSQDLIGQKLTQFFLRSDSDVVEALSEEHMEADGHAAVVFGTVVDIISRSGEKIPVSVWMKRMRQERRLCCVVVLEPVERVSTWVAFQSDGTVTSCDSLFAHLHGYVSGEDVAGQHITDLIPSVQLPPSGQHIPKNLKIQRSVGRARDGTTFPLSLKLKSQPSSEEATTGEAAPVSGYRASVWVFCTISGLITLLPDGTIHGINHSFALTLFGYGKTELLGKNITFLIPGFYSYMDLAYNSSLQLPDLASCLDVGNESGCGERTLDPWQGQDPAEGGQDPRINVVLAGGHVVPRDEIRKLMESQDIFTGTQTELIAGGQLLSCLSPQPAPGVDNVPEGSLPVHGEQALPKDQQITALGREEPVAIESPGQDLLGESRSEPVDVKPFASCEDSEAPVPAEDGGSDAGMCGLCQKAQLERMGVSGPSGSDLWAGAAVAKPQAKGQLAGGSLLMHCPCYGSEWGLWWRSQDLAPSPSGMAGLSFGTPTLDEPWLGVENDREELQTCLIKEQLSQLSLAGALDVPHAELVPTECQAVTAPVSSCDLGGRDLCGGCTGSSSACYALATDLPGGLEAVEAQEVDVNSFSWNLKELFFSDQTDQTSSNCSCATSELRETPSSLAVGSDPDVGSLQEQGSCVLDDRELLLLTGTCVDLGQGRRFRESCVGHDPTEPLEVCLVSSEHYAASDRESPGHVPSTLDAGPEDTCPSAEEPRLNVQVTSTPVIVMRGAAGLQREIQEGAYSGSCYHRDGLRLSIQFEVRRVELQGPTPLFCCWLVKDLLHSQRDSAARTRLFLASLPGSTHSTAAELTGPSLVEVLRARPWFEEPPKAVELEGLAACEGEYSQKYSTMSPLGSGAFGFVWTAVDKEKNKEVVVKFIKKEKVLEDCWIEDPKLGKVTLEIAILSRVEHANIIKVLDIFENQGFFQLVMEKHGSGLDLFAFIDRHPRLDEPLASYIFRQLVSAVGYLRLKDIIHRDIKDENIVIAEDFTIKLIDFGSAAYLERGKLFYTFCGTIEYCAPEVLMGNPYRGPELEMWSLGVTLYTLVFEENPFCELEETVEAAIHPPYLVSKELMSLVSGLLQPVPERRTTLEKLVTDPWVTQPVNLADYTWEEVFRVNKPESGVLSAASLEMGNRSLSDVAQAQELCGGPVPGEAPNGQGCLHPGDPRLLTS
For assay [13] the target is unchanged. The conditions noted are these: at 1 µM.
Assay [14] addresses Phosphorylase b kinase gamma catalytic chain, skeletal muscle/heart isoform (Homo sapiens) (UniProt Q16816). The conditions noted are these: at 0.1 µM.
Assay [15] has the same target. The following applies: at 1 µM.
Assay [16] concerns the target T2, Phosphorylase b kinase gamma catalytic chain, liver/testis isoform (Homo sapiens) (UniProt P15735).
T2 sequence (whole entry): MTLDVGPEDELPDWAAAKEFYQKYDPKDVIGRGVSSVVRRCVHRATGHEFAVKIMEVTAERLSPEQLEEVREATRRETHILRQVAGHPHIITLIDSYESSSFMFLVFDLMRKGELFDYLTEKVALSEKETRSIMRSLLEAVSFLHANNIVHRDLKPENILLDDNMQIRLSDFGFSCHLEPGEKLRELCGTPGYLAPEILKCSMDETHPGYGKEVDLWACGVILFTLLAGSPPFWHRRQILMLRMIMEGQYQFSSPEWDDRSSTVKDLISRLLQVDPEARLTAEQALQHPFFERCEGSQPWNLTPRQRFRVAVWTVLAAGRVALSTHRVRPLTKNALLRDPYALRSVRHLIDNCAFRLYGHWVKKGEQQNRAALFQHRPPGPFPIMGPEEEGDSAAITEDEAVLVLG
The following applies: at 0.1 µM.

The target of assay [17] is T2, Phosphorylase b kinase gamma catalytic chain, liver/testis isoform (Homo sapiens). The conditions noted are these: at 1 µM.
The target of assay [18] is Serine/threonine-protein kinase pim-1 (Homo sapiens) (UniProt P11309). The conditions noted are these: at 0.1 µM.
Serine/threonine-protein kinase pim-1 (Homo sapiens), sequence (P11309 whole entry, looked up): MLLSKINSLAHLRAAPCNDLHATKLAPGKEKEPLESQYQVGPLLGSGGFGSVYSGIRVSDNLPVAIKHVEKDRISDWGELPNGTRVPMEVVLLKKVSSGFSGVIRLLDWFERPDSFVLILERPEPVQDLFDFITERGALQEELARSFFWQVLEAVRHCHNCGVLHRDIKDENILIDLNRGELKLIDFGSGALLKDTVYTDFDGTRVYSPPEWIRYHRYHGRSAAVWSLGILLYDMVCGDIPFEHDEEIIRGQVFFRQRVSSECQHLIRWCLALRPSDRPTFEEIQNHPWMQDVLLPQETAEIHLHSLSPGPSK
Assay [19] has the same target. The conditions noted are these: at 1 µM.
In assay [20] the target is Serine/threonine-protein kinase pim-2 (Homo sapiens) (UniProt Q9P1W9). The following applies: at 0.1 µM.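 Note: reported value is the mean percent inhibition of PIM2, measured in the GSK PKIS kinase inhibitor set screen.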
Serine/threonine-protein kinase pim-2 (Homo sapiens), sequence (Q9P1W9 whole entry, looked up): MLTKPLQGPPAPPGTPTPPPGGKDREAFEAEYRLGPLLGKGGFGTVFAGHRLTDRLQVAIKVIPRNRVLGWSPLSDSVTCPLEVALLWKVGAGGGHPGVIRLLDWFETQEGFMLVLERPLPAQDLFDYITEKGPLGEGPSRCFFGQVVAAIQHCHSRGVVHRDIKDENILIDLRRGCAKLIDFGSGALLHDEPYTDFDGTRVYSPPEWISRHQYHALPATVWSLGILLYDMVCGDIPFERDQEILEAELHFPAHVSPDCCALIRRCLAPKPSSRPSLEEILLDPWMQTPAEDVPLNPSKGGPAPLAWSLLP

Phosphorylase b kinase gamma catalytic chain, skeletal muscle/heart isoform (Homo sapiens), sequence (Q16816 whole entry, looked up, canonical isoform): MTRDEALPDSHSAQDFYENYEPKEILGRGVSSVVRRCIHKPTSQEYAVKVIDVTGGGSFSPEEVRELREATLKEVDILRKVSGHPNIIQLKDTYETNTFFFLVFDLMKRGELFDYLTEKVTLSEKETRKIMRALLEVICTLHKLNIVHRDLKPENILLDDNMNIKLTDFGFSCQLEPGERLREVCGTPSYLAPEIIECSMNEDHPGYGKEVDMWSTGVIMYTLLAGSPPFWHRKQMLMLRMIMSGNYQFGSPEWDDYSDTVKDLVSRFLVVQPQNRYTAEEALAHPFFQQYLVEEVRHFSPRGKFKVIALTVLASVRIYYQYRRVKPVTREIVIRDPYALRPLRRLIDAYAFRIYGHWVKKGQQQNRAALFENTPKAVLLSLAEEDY
MAP kinase-interacting serine/threonine-protein kinase 2 (Homo sapiens), sequence (Q9HBH9 whole entry, looked up): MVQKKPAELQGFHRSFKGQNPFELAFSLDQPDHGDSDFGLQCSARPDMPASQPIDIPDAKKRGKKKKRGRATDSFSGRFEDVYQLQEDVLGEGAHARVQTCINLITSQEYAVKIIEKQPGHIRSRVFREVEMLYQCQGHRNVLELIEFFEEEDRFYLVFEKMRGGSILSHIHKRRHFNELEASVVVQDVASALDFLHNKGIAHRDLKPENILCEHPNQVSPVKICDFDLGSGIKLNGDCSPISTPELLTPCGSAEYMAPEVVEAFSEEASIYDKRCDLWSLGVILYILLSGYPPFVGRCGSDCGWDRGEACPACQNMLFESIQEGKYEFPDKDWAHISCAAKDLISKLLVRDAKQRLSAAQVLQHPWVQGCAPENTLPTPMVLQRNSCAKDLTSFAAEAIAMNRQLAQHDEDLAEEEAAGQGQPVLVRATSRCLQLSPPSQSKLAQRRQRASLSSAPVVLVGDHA
MAP/microtubule affinity-regulating kinase 3 (Homo sapiens), sequence (P27448 whole entry, looked up): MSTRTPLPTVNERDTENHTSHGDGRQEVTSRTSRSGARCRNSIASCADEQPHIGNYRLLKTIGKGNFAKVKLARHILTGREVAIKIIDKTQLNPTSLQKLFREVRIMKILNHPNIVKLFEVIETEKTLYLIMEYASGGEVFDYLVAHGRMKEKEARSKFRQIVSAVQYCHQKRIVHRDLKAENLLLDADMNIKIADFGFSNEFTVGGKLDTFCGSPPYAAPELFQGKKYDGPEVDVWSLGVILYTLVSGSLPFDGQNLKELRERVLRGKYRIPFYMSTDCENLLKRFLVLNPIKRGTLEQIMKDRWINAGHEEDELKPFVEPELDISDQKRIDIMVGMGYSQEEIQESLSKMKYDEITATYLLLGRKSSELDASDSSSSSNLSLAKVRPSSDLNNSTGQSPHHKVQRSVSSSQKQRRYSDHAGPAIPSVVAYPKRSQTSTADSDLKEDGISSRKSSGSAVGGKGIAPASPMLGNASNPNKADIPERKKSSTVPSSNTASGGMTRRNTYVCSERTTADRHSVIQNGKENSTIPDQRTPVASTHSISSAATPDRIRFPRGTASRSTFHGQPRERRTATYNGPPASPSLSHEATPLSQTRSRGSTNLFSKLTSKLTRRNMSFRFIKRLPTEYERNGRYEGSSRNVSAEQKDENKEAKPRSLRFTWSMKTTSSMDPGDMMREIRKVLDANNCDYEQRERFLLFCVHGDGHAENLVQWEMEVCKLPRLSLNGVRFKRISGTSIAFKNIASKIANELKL

As to `COc1cc(N2CCN(C(C)C)CC2)ccc1Nc1nc(Nc2cccc3ncccc23)c2cc[nH]c2n1`, the inhibition in [1] is 3.2%; in assay [2] it was 0.47%; in assay [3] it was 1.44%; in [4], -0.58%; in [5], 3.21%; in assay [6] it was 0.05%. Moreover, the inhibition in [7] is 2.31%; in assay [8], -0.09%; in [9], 1.91%; in assay [10] it was -0.66%; in assay [11], 1.39%; in assay [12] it was -0.26%. The inhibition was -0.72% in assay [13]; 2.93% in assay [14]; 28.6% in assay [15]; -1.68% in assay [16]; 0.96% in [17]; 0.12% in assay [18]. Besides, the inhibition in assay [19] is 0.51%; in assay [20], -0.9%.
As to `CCS(=O)(=O)c1ccc(OC)c(Nc2ncc(-c3cccc(C(C)=O)c3)o2)c1`, the inhibition in [1] came to 10.1%; in assay [2] it was 0.67%; in [3], 1.52%; in assay [4] it was 2.17%; in assay [5], 7.46%; in [6], 3.04%. Besides, the inhibition was 12.2% in [7]; 2.96% in assay [8]; 6.18% in [9]; -1.1% in assay [10]; -4.12% in assay [11]; 0.37% in assay [12]. The inhibition turned out to be 2.34% in assay [13]; 1.7% in [14]; 10.4% in [15]; 3.37% in assay [16]; 6.45% in [17]; 0.82% in assay [18]. In addition, the inhibition in assay [19] was 1.66%; in [20], -0.72%.
As for `O=C(Nc1n[nH]c2nnc(-c3cccnc3)cc12)C1CC1`, the inhibition in [1] was 1.25%; in assay [2], 0.54%; in assay [3], 0.56%; in assay [4], -0.51%; in [5], 1.48%; in assay [6], 0.68%. Besides, the inhibition in [7] was -0.29%; in assay [8] it was 0.77%; in assay [9], 2.11%; in assay [10], 0.83%; in assay [11] it was 1.5%; in assay [12], 1.31%. Besides, the inhibition is 0.02% in [13]; 0.1% in [14]; -0.03% in assay [15]; -1.23% in assay [16]; -1.9% in [17]; 26.1% in [18]. The inhibition was 74.5% in assay [19] and 4.25% in [20].
`COc1cc2c(cc1Nc1nc(Nc3cccc(F)c3C(N)=O)c3cc[nH]c3n1)N(C(=O)CN1CCN(C(C)C)CC1)CC2`: the inhibition came out at 3.29% in assay [1]; 0.59% in assay [2]; 2.06% in [3]; 2.86% in assay [4]; 18.4% in assay [5]; 1.4% in assay [6]. For the same molecule, the inhibition in assay [7] is 1.42%; in assay [8] it was 1.33%; in [9], 4.51%; in assay [10], 0.26%; in [11] it was 3.63%; in [12], -0.77%. The inhibition was -0.72% in [13]; 0.29% in assay [14]; 9.54% in assay [15]; 3.29% in assay [16]; 5.63% in [17]; 1.43% in assay [18]. The inhibition in [19] was 0.21%; in assay [20], -0.02%.
Regarding `NS(=O)(=O)c1cccc(N/C=C2\C(=O)Nc3ccccc32)c1`, the inhibition in [1] was 17%; in [2], 4.17%; in assay [3] it was 15.5%; in [4], 5.46%; in [5] it was 19%; in assay [6], 2.36%. Besides, the inhibition was 4.02% in assay [7]; 1.04% in assay [8]; 2.05% in assay [9]; 2.99% in assay [10]; 12.6% in [11]; -0.26% in assay [12]. In addition, the inhibition is -1.04% in [13]; 7.73% in assay [14]; 33.3% in assay [15]; 5.62% in assay [16]; 13.4% in assay [17]; 0.75% in assay [18]. Besides, the inhibition in assay [19] is 0.73%; in assay [20], -0.33%.
`FC(F)(F)CNc1nccc(-c2cnn3ncccc23)n1`: the inhibition in assay [1] is -0.26%; in [2] it was 1.01%; in assay [3], 0.89%; in assay [4], 5.66%; in [5], 27.5%; in assay [6], 4.07%. Moreover, the inhibition in [7] was 20.6%; in [8], 2.55%; in [9] it was 26.4%; in [10], 0.47%; in assay [11] it was 2.13%; in assay [12], 1.06%. Also, the inhibition in assay [13] came to 0.79%; in assay [14], 3.02%; in assay [15], 6.43%; in assay [16], 3.98%; in assay [17], 4.36%; in assay [18], 0.08%. Also, the inhibition in [19] is 3.03%; in assay [20] it was -0.09%.
As to `NS(=O)(=O)c1ccc(N/N=C2\C(=O)Nc3ccc(C(=O)NCc4ccncc4)cc32)cc1`, the inhibition in [1] turned out to be 34.4%; in assay [2], 4.76%; in assay [3], 33.7%; in assay [4], 49.6%; in [5], 90.6%; in [6] it was 2.18%. For the same molecule, the inhibition came to 10.9% in [7]; 1.66% in assay [8]; 6.27% in assay [9]; 0.88% in assay [10]; 21.3% in assay [11]; 0.76% in assay [12]. Also, the inhibition came out at 2.6% in assay [13]; 5.19% in [14]; 28.9% in [15]; 4.99% in assay [16]; 11.4% in [17]; 1.75% in assay [18]. The inhibition amounted to 7.29% in [19] and 0.12% in assay [20].

One may read the inhibition as the change of the read-out against control, counted positive when it falls.
